# Screens as filed in PubChem BioAssay.
# CCHF vOTU inh: blocks the CCHF virus ovarian tumor domain protease. inhibition, % at 11.5 µM. CCHFV vOTU protease, Pep-AMC fluorescence. AID 651958. 370,000 compounds, 0.55% hits; in the data active = inhibition above about 30%; also: 0% = vehicle wells with enzyme and 100% = no enzyme wells
# RN4220 kill: kills Staphylococcus aureus RN4220. inhibition, % (test concentration not listed). AID 1259311. S. aureus RN4220 growth, OD600, 16 h. 330,000 compounds, 0.33% hits; in the data active = inhibition above about 85%;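 also: plate controls were untreated cells for no effect and reference antibiotic for full effect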
# ugtP null kill: kills S. aureus RN4220 lacking UgtP | AID 1259309 | growth inhibition, % (no concentration beside the values) | S. aureus RN4220 ugtP deletion, OD600 growth, 16 h | 330,000 compounds, 0.54% hits; in the data active = growth inhibition above about 68%;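 also: plate controls were untreated wells for no effect and antibiotic for full effect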
# SSB-PriA inh: K. pneumoniae PriA-SSBct interaction inhibition; 430,000 compounds, 0.6% hits; inhibition, % at 33 µM; AlphaScreen SSBct-PriA binding, biotinylated peptide; in the data active = inhibition mostly above about 37%, no sharp cut-off; inactive = mostly below about 20%;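 also: plate controls were negative control peptide for no effect and reference peptide for full effect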
# Mtb hypoxia inh: reduces hypoxia-regulated biosensor signal in M. tuberculosis | M. tuberculosis hypoxia-regulated fluorescent reporter, fluorescence | fluorescence inhibition, % (test concentration not listed) | 300,000 compounds, 0.1% hits; in the data active = fluorescence inhibition mostly above about 23%, no sharp cut-off; inactive = mostly below about 17%
# Numbers without * were called inactive; · = no result given; ! = repeats disagree. This is a sample that favours compounds with a hit; in the whole collection about 1.4% have one here.
SMILES,CCHF vOTU inh,RN4220 kill,ugtP null kill,SSB-PriA inh,Mtb hypoxia inh
COc1cccc(C(=O)NC2C(=O)N3C(C(=O)O)=C(COC(C)=O)CSC23)c1 (centres undefined),5,·,·,-6,·
Cc1cccc(CC(=O)Nc2cc(C)nn2-c2nc(C)cc(=O)[nH]2)c1,·,·,·,51*,·
COc1ccc(-c2ccc(-c3cc(-c4ccccc4)nnc3-c3ccccc3)o2)cc1,·,·,·,-9,·
CONC=C(C=Nc1ccc(Cl)cc1Cl)c1ncc(C(F)(F)F)cc1Cl,·,·,·,-11,·
CCOc1cccc(C2C(=C(O)c3ccc4c(c3)CC(C)O4)C(=O)C(=O)N2Cc2cccnc2)c1 (centres undefined),·,·,·,-1,·
COc1ccc(C)cc1NC(=O)CSc1nnc(-c2ccccn2)n1Cc1ccco1,1,7,-1,-3,4
c1ccc(-c2nnc3sc(-c4ccccn4)nn23)cc1,·,·,·,45,·
O=C(Nc1sc2c(c1CN1CCCCCC1)CCC2)c1ccc(F)cc1,·,·,·,5,·
CC(C)(C)C(=O)CSc1ncnc2c1cnn2Cc1ccccc1,9,1,15,-7,9
COc1cccc(C2C(=C(O)c3ccc4c(c3)OCCO4)C(=O)C(=O)N2c2nnc(C)s2)c1 (centres undefined),·,·,·,-4,·
Nc1c(C(=O)NCc2ccccc2)nnn1Cc1ccccc1,6,2,3,98*,7
O=C(Nc1nc(-c2ccccn2)cs1)[C@@H]1CCCN1S(=O)(=O)c1cccs1,·,·,·,91*,·
COc1ccc(C=NNc2nc(NCc3ccco3)nc(Nc3ccc(OC)cc3)n2)cc1,·,6,-26,21,0
CCCCCn1c(NS(=O)(=O)c2ccc(C)cc2)c(S(=O)(=O)c2ccccc2)c2nc3ccccc3nc21,·,·,·,52,·
CC1CCN(C2=C(NS(=O)(=O)c3ccc(Br)cc3)C(=O)c3ccccc3C2=O)CC1,14,-13,-28,70*,-13
COc1ccc(CCC(=O)N(Cc2ccsc2)Cc2ccccn2)cc1,·,·,·,-7,·
C#CCOCCOCCOCCNc1nc(N2CCN(C(=O)C(CCC(=O)O)n3cc(C(N)Cc4ccc(O)cc4)nn3)CC2)nc(N2CCN(C(=O)C(CCC(=O)O)n3cc(C(N)C(C)CC)nn3)CC2)n1 (centres undefined),·,0,5,·,7
O=C(Nc1nnc(-c2ccc3c(c2)OCCO3)o1)c1cccc(NS(=O)(=O)c2ccc(F)cc2)c1,·,·,·,32*,·
O=[N+]([O-])c1ccc(Cl)c2ncccc12,·,·,·,53,·
CC(C)(C)c1ccc(-c2nnc3sc(-c4ccccn4)nn23)cc1,5,-4,0,46*,·
Cc1ccc(S(=O)(=O)N(C)C(=O)NC(=O)Nc2cccc(C(F)(F)F)c2)cc1,·,·,·,-11,·
N#CC(C#N)=C1C=CC=CN1/C(=C\c1ccco1)C(=O)c1ccc(Br)cc1,3,99*,98*,-10,8
COc1ccc(C(=O)Nc2ccccc2SC)cc1,·,·,·,-42,·
CCOc1ccccc1NC(=O)CSc1ccc(-c2ccccn2)nn1,·,·,·,116*,·
O=S(=O)(NCCn1ccnc1-c1ncccn1)c1ccc2c(c1)CCCC2,·,·,·,96*,·
SMILES,CCHF vOTU inh,RN4220 kill,ugtP null kill,SSB-PriA inh,Mtb hypoxia inh
O=C(NCCc1ccccc1)c1ccc2c(=O)[nH]c3c(C(=O)NCC4CCCO4)sc(=S)n3c2c1 (centres undefined),-3,·,·,-4,·
O=[N+]([O-])c1cccc(NN=Cc2ccc(N3CCOCC3)cc2)c1,·,-21,2,52*,5
COc1ccc(CCNS(=O)(=O)c2ccc3c(c2)CCCC3)cc1OC,-2,13,6,-13,-4
CC(C)Oc1cccc(C(=O)NC(=S)Nc2cccc(NC(=O)c3ccccc3Cl)c2)c1,8,11,-15,10,7
Oc1cccc2cnccc12,-4,3,-3,-5,10
O=C(Nc1ccccc1C(=O)O)c1cccc(NC(=O)c2ccco2)c1,15,3,5,-11,13
COc1ccc(NS(=O)(=O)c2ccc(N3CCOCC3)c(N)c2)cc1,3,5,10,1,29*
CCCCNS(=O)(=O)/C=C/c1ccccc1CCNC(=O)OC(C)(C)C,1,·,·,·,·
C(=C\c1ccccc1)/CSc1nnc(-c2ccccn2)n1Cc1ccco1,11,·,·,68*,·
CC(C)(Sc1ccc(CCN(CCCCC2CCCCC2)C(=O)NC2CCCCC2)cc1)C(=O)O,8,66,86*,5,8
CCCOc1ccc(-c2nc(C#N)c(N3CCC(C(N)=O)CC3)o2)cc1,-46,4,-1,-4,0
COc1cc(C(=O)OC2C[C@H]3CC[C@@H](C2)N3C)ccc1O (some centres undefined),-6,2,1,-1,-8
COc1ccccc1CCn1cnc(-c2ccc(F)cc2F)c1CC(C)C,29,·,·,·,·
O=C(Nc1ccccc1)c1nnsc1S(=O)c1ccc(Cl)cc1 (centres undefined),-3,100*,101*,-23,·
C[C@](O)(CNC(=O)c1ccc(OC(F)(F)F)cc1)c1ccco1,·,·,·,-8,·
Cc1ccc(C=NNc2ccnc3cc(Cl)ccc23)c(C)c1,·,99*,101*,3,7
COc1cccc(C(=O)Nc2ccc(Nc3ccc(-n4cccn4)nn3)cc2)c1OC,·,·,·,70*,·
Fc1ccc(-[n+]2nc(Nc3ccccc3)sc2-c2c(Cl)cccc2Cl)cc1,14,·,·,46*,·
Cn1c(=O)c2[nH]c(NCCN3CCOCC3)nc2n(C)c1=O,·,·,·,7,·
COc1ccc(CCNc2nc(-c3ccncc3)cs2)cc1OC,-4,-4,-7,1,-3
CCCN1CCCc2cc(CCNC(=O)c3ccccc3C)ccc21,·,·,·,59*,·
C=CCOC(=O)C1=C(C)NC(SC)=C(C#N)C1c1ccc(OCC)cc1 (centres undefined),8,-2,91*,-19,-1
COc1cccc(C(=O)Nc2cc(C)nn2-c2nc3c(cnn3-c3cccc(C)c3C)c(=O)[nH]2)c1OC,·,·,·,94*,·
CCCCOCCCn1c(NS(=O)(=O)c2ccc(Cl)cc2)c(S(=O)(=O)c2ccc(C)cc2)c2nc3ccccc3nc21,·,·,·,56*,·
O=C(C[n+]1cc(-c2ccc(Cl)cc2)n2c1CCC2)N1c2ccccc2Sc2ccccc21,13,11,-14,18,1
SMILES,CCHF vOTU inh,RN4220 kill,ugtP null kill,SSB-PriA inh,Mtb hypoxia inh
COc1ccc(Cc2nnc(SCC(=O)N3CCCCC3)o2)cc1,-6,4,-4,53*,2
CCCN1CCCc2cc(CCNS(=O)(=O)c3ccc(OC)c(F)c3)ccc21,·,·,·,66*,·
COc1ccccc1Nc1ncccc1[N+](=O)[O-],0,9,1,60*,1
Nn1c(SC/C=C/c2ccccc2)nnc1-c1ccccn1,-1,3,-8,90*,4
COc1ccc2nc(NC(=O)c3ccc(S(=O)(=O)N(C)C4CCCCC4)cc3)sc2c1,·,·,·,-16,·
COc1ccc(NC(=O)CSc2nnc(-c3ccccn3)n2N)cc1,1,4,-9,59*,2
COc1cccc(-c2ccc(=O)n(CCCC(=O)NCc3ccccc3Cl)n2)c1,·,·,·,39*,·
COc1ccc(-n2nnnc2S(=O)(=O)CC(=O)N2CCCCC2)cc1,1,10,11,-9,8
O=[N+]([O-])c1ccc(O)c(C=Nc2ccc3c(c2)OCCO3)c1,-1,92*,74,-6,3
CCOC(=O)c1sc(NC(=O)C2CCN(S(C)(=O)=O)CC2)cc1C,·,·,·,-11,·
Cc1cc(C)c(C)c(S(=O)(=O)NCC(=O)N2CC(C)CC(C)C2)c1C (centres undefined),·,·,·,-3,·
COc1cccc(C(=O)NN=C2SCC(=O)N2Cc2ccc3c(c2)OCO3)c1,·,1,-5,-11,5
